Source: PubChem (National Center for Advancing Translational Sciences (NCATS))
Rows were chosen to be rich in hits. Some 8.1% of all compounds tested hit in one or more screens of this group.
KB-3-1 cytotox: kills parental KB-3-1 adenocarcinoma cells | 1.4% of 400,000 active | Potency, µM (series often up to 46.1 µM), hits mostly cytotoxic | AID 1347075 | KB-3-1 viability, CellTiter-Glo ATP luminescence, 72 h; further: on the % scale 0 is the no-effect control and ±100 the full control effect; nearly all actives have a fitted effect of over 60% in size
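Here the drug-naive KB-3-1 line serves as comparator for MDR sub-line selectivity; cells received compound titrations, 72 h at 37 °C, then CellTiter-Glo readout.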
ELG1 repair inh: inhibitors of ELG1-dependent DNA repair in HEK293T cells | 2.3% of 330,000 active | Potency, µM (series often up to 46.1 µM), for the others: top-dose activity change, negative = inhibition, hits mostly inhibitors | HEK293T ELG1-luciferase reporter, luminescence, 16 h; DNA damage induced by 5-fluorouridine; further: on the % scale 0 is the no-effect control and ±100 the full control effect; nearly all actives have a fitted effect of over 55% in size
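In this reporter screen, reduction of luminescence relative to DMSO vehicle indicated activity. Compounds and 5-fluorouridine were added together to 2,000 cells per well, incubated for 16 hr at 37 °C, then developed with ONE-Glo.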
MCF10A rerep: inducers of DNA re-replication in MCF 10A breast cells. 2.9% of 350,000 active. Potency, µM (top dose mostly 46.1 µM), for inactives: top-dose activity, positive = re-replication, actives largely listed as activators. MCF 10A DNA re-replication, Hoechst nuclear intensity, 48 h; further: % of control where 0% means no effect; nearly all actives have a fitted effect of over 50% in size
KB-V1 cytotox: KB-V1 MDR subline cytotoxicity. Potency, µM (series often up to 46.1 µM), most hits filed as cytotoxic. KB-V1 MDR cells viability, CellTiter-Glo, 72 h. AID 1347076. 3.4% of 400,000 active; further: on the % scale 0 is the no-effect control and ±100 the full control effect; nearly all actives have a fitted effect of over 60% in size
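In this primary screen, KB-V1 cells overexpressing P-gp are incubated with library compounds (lowest to highest concentration) for 72 h at 37 degrees C before a luminescent ATP viability read.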
SW480 rerep: induces DNA re-replication in SW480 colon adenocarcinoma cells; SW480 DNA re-replication, Hoechst DNA content imaging, 48 h; Potency, µM (highest dose often 46.1 µM), without a hit: at the highest dose re-replication activation, usual class: activators; 1.8% of 340,000 active; AID 624297; further: % of control where 0% means no effect; nearly all actives have a fitted effect of over 55% in size
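Quantitative HTS format with DMSO vehicle controls; 48 hr drug incubation at 37 C, then 40 min Hoechst staining and scanning imager measurement at 405 nm excitation.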
ELG1 FLuc counter: luciferase inhibition in cell-free luciferin readout for ELG1 hits. cell-free firefly luciferase luminescence counter-screen, ViewLux. shares compounds with ELG1 repair inh. AID 624247. Potency, µM (titrated, usually from 46.1 µM), without a hit: at the highest dose activity change, negative = inhibition, usual class: inhibitors. 3% of 350 active; further: on the % scale 0 is the no-effect control and ±100 the full control effect
ELG1 Luc conf: inhibits ELG1-dependent DNA repair in HEK293T cells, confirmed; shares compounds with ELG1 repair inh; AID 624248; 68% of 670 active; Potency, µM (doses to about 46.1 µM), for inactives: top-dose activity change, negative = inhibition, actives largely listed as inhibitors; HEK293T ELG1-luciferase levels, luminescence; cells co-treated with 5-fluorouridine; further: on the % scale 0 is the no-effect control and ±100 the full control effect; nearly all actives have a fitted effect of over 55% in size
ELG1 MMS Luc: confirmation of human ELG1 repair inhibitors, MMS stimulated | shares compounds with ELG1 repair inh | HEK293T luciferase-tagged ELG1 level, MMS stimulated | Potency, µM (highest dose often 46.1 µM), inactives show at the top dose activity change, negative = inhibition, usual class: inhibitors | 53% of 670 active | AID 624249; further: on the % scale 0 is the no-effect control and ±100 the full control effect; nearly all actives have a fitted effect of over 60% in size
ELG1 5-FU: confirmation of ELG1 repair inhibitors: viability with 5FU | Potency, µM (titrated, usually from 46.1 µM), for inactives: at the highest dose activity change, negative = viability loss, usual class: cytotoxic | 670 tested, under 10 active | shares compounds with ELG1 repair inh | cell viability with 5-FU, ELG1-dependent repair;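 further: ELG1-luc HEK293T cells cotreated with 5-fluorouridine at 10 µM final; viability measured 16 h after compound addition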
ELG1 MMS viab: confirmation of ELG1 repair inhibitors: viability with MMS; shares compounds with ELG1 repair inh; Potency, µM (titrated, usually from 46.1 µM), for the others: at the top dose activity change, negative = viability loss, hits mostly cytotoxic; Cell viability with MMS, ELG1-dependent DNA repair; 33% of 670 active;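 further: ELG1-luc HEK293T cells co-treated with 10 µM MMS; viability read 16 h after compound addition; on the % scale 0 is the no-effect control and ±100 the full control effect; nearly all actives have a fitted effect of over 60% in size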
ELG1 unstim viab: unstimulated viability counter-screen for ELG1 repair hits | shares compounds with ELG1 repair inh | cell viability counter-screen, unstimulated, luminescence | Potency, µM (doses to about 45.9 µM), inactives show top-dose activity change, negative = loss of viability, hits mostly cytotoxic | 8% of 900 active;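 further: compound exposure lasted 16 hours before reading; on the % scale 0 is the no-effect control and ±100 the full control effect; nearly all actives have a fitted effect of over 55% in size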
FLuc biochem: inhibits purified firefly luciferase, counter-screen for ELG1 hits. shares compounds with ELG1 repair inh. Potency, µM (highest dose often 57.5 µM), for the others: at the top dose activity, negative = inhibition, usual class: inhibitors. purified firefly luciferase, luminescence counter-screen. 10% of 350 active; further: on the % scale 0 is the no-effect control and ±100 the full control effect
An asterisk follows results filed as active; i = inactive; ? = inconclusive; / = no result shown. The call rests on the fitted dose curve; in most records, active means well fitted curve in the direction sought with a large enough effect; inconclusive means small, poorly fitted or top-dose-only effect, or another doubt; inactive means no such curve, though single readings can be large; an effect the other way counts as inactive or inconclusive. Potency means the concentration at half of the fitted maximal effect.

SMILES	KB-3-1 cytotox	ELG1 repair inh	MCF10A rerep	KB-V1 cytotox	SW480 rerep	ELG1 Luc conf	ELG1 MMS Luc	ELG1 5-FU	ELG1 MMS viab	ELG1 unstim viab	others
NC(=O)c1ccc(N2CCN(S(=O)(=O)c3cccs3)CC2)c([N+](=O)[O-])c1	?	2.31µM*	-0.1%	i	-2.2%	?	0.996µM*	-6.2%	0.791µM*	12.5µM*
COc1ccc2nc3n(c(=O)c2c1)-c1cc2ccccc2cc1C(=O)NC3Cc1ccc(O)cc1 (stereo not given)	i	/	/	i	/	/	/	/	/	/
COc1cc(OC)c(NC(=O)CSc2cc(=O)n(C)c3ccc(Cl)cc23)cc1Cl	i	/	/	?	/	/	/	/	/	/
COc1cc(C(=O)NCc2ccccc2)cc(Br)c1OC	i	3.66µM*	-0.2%	i	-6.7%	?	-6.2%	?	12.0%	6.4%
Cn1c(N2CCC(C(N)=O)CC2)nc2c1c(=O)n(Cc1ccc(Cl)cc1)c(=O)n2C	i	-15.9%	-2.4%	i	-17.3%	/	/	/	/	/
CNC(=O)c1cc(-c2cccs2)on1	?	/	/	?	/	/	/	/	/	-5.7%
O=c1c(-c2ccc(F)cc2)coc2c3c(ccc12)OCCO3	i	?	7.6%	i	-3.0%	/	/	/	/	?	ELG1 FLuc counter=123.5%;FLuc biochem=?
Cc1c(Cc2ccccc2)c(=O)oc2cc(OCC(=O)N3CCC(C(N)=O)CC3)ccc12	i	0.82µM*	28.5%	i	-40.6%	?	28.1µM*	?	25µM*	-13.8%	ELG1 FLuc counter=-0.5%;FLuc biochem=?
CCCCCCN1CCN(C2CN(Cc3ccccc3)S(=O)(=O)C2)CC1 (stereo not given)	i	/	/	i	/	/	/	/	/	/
O=S(=O)(c1cccs1)N1CCN(c2ccc(O)cc2)CC1	i	1.64µM*	?	i	?	-0.6%	25µM*	5.4%	?	?
O=c1[nH]ncn1-c1ccccc1	i	4.6%	0.8%	i	-17.5%	/	/	/	/	/
O=C(NC1CCCC1)c1cc(-c2cccs2)on1	?	?	15.1%	?	0.3%	/	/	/	/	-11.8%
CC1CCc2nc(N)c(C#N)c(-c3cccnc3)c2C1 (stereo not given)	i	1.16µM*	?	i	-3.3%	1.58µM*	14.1µM*	2.9%	22.3µM*	-2.4%
